# Test results as given in PubChem BioAssay AID743383 (National Center for Advancing Translational Sciences (NCATS), 2014).
# The source made the active and inactive calls. Calls come from the whole dose curve.
# Biological target: Phosphatidylinositol 5-phosphate 4-kinase type-2 alpha (Homo sapiens) (UniProt P48426)
# Experiment: qHTS for Inhibitors of PI5P4K: PI5P4K-alpha 32P-ATP TLC Secondary Assay for Probe SAR
# Settings: recombinant PI5P4K-alpha, 32P-ATP TLC PI(4,5)P2 formation
# Source text: In addition to finding PI5P, we discovered the type II phosphatidylinositol 5-phosphate 4-kinase (PI5P4K) family (alpha, beta, gamma isoforms) that catalyze the conversion of PI5P to PI(4,5)P2. Alternatively, PI(4,5)P2 can also be synthesized through phosphatidylinositol-4-phosphate (PI4P) by the type I phosphatidylinositol 4-phosphate 5-kinases (PI4P5K). These PI5P4K enzymes therefore represent one way by which cells can regulate endogenous PI5P levels and play important roles in insulin signaling and in stress responses. […] A qHTS PI5P4K-alpha ADP-Glo assay was developed to identify specific modulators of human PI5P4K, phosphatidylinositol-5-phosphate 4-kinase (Type II PIPK). To confirm that the active compounds and their analogs were true and selective inhibitors, a secondary Thin-layer Chromatography (TLC) assay against recombinant PI5P4K-alpha, PI4P5K-alpha or PI5P4K-beta that utilize a radioactively labeled ATP were developed. The data herein are the result of the PI5P4Kalpha TLC assay. […]
# The kinase reaction was carried out in a total of 50 microL of kinase buffer (50 mM HEPES pH 7.4 and 10 mM MgCl2) containing 20 microM of the lipids that were suspended by sonication. […] The radiolabeled product, PI(4,5)P2, was quantified with a phosphorimager (Molecular Dynamics, STORM840, GE Healthcare, Waukesha, WI, USA).
# Sequence of Phosphatidylinositol 5-phosphate 4-kinase type-2 alpha (Homo sapiens) (P48426 whole entry, looked up): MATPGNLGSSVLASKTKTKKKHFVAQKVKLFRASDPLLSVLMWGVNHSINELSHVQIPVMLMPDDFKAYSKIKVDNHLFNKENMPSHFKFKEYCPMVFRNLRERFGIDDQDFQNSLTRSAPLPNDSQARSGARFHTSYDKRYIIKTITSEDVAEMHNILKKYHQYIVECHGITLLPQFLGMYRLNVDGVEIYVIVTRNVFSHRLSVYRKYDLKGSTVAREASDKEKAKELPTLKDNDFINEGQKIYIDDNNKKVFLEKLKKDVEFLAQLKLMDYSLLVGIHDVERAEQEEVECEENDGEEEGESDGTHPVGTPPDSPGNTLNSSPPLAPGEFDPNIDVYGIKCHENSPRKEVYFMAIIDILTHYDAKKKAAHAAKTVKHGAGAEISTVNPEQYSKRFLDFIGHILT
row,SMILES,Potency
1,O=C1Nc2ccc(C(=O)c3ccco3)cc2/C1=C/c1cc(Cl)c(O)c(Cl)c1,18 nM (active)
